Experimental data from PubChem BioAssay (NCI).
Compounds without any hit were thinned out: in the full panel of roughly 79,000, 15% have a hit. Rule as the data show it: active = growth inhibition above about 70%; inactive = the rest.

Legend:
[1] = NCI Yeast Anticancer Drug Screen. Data for the rad50 strain (AID 155);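 also: 0% = growth of vehicle-only cultures of the same strain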; conditions: S. cerevisiae rad50 strain growth inhibition; at 50.0 µM; hits give high values
Procedure, shortened: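 Compounds were tested on a yeast strain with an engineered DNA damage repair alteration; the reported value is growth inhibition normalised to vehicle treatment.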

[2] = NCI Yeast Anticancer Drug Screen. Data for the mec2-1 strain (AID 157); conditions: S. cerevisiae mec2-1 strain, at 50.0 µM, hits give high values
Procedure, shortened: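 mec2-1 yeast strain, carrying an alteration in DNA damage repair or cell cycle control, was exposed to compounds; growth inhibition was measured relative to vehicle-treated controls.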

[3] = NCI Yeast Anticancer Drug Screen. Data for the sgs1 mgt1 strain (AID 161);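 also: 0% = growth of cultures given vehicle only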; conditions: S. cerevisiae sgs1 mgt1 strain, at 50.0 µM, hits give high values
Procedure, shortened: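 Growth of a repair-deficient yeast mutant was monitored after compound treatment and expressed as inhibition relative to vehicle-treated cultures.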

[4] = NCI Yeast Anticancer Drug Screen. Data for the cln2 rad14 strain (AID 165);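 also: 0% = growth equal to vehicle treated cultures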; conditions: S. cerevisiae cln2 rad14 strain, at 50.0 µM, hits give high values
Procedure, shortened: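 Yeast carrying cln2 and rad14 alterations (cell cycle control and DNA damage repair) were exposed to compounds. Growth inhibition was measured against vehicle-treated controls.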

[5] = NCI Yeast Anticancer Drug Screen. Data for the bub3 strain (AID 167); conditions: S. cerevisiae bub3 mutant strain, at 50.0 µM, hits give high values
Procedure, shortened: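 Growth of a checkpoint-deficient yeast mutant is measured after compound exposure. Values represent inhibition relative to vehicle.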

[6] = NCI Yeast Anticancer Drug Screen. Data for the mlh1 rad18 strain (AID 175); conditions: S. cerevisiae mlh1 rad18 strain growth inhibition; at 50.0 µM; hits give high values
Procedure, shortened: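 Growth inhibition of the yeast strain was measured after compound exposure and expressed relative to vehicle-treated controls. The strain carries defined defects in DNA damage repair.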

Measured: growth inhibition

COc1ccc2cc(NC(=O)N/N=C\c3ccc([N+](=O)[O-])cc3)ccc2c1
inactive: [1] 27.1% | [2] 7.35% | [3] 19.2% | [4] -8.3% | [5] 12.9% | [6] 27.4%

c1ccc(CC2=NCCc3ccccc32)cc1
inactive: [1] -16.4% | [2] -28.3% | [3] -3.3% | [4] 1.15% | [5] -2.6% | [6] -8.7%

[O-]/[N+]1=[N+](\[O-])c2ccccc2CCCc2ccccc21
inactive: [1] -7.35% | [2] -7.3% | [3] -2.6% | [4] -34.1% | [5] -12.8% | [6] -7.1%

O=C(CC(C(=O)c1ccsc1)c1cccs1)c1ccsc1 (configuration not stated)
inactive: [1] -11.2% | [2] -19.2% | [3] 18.6% | [4] 24.5% | [5] 28.9% | [6] 3%

O=c1[nH]c2ccccc2nc1/C=C/n1c(=S)[nH]c2ccccc21
inactive: [1] -31.4% | [2] -28.2% | [3] -46.4% | [4] -16.6% | [5] -33.5% | [6] -20.7%

COc1ccc(N2C(=O)C3c4[nH]c5ccccc5c4C4CCCCCCC4C3C2=O)cc1 (configuration not stated)
inactive: [1] 50.1% | [2] 25.9% | [3] 22.6% | [4] -8.9% | [5] 11.9% | [6] 28.6%

Nc1cccc(C(=O)Nc2ccc3c(O)cc(S(=O)(=O)O)cc3c2)c1
inactive: [1] 15.2% | [2] -3.1% | [3] 11.9% | [4] -30.4% | [5] -12.4% | [6] 7.05%

Oc1ccc(Cl)cc1CN1CCOCC1
inactive: [1] 31.3% | [2] 11.6% | [3] 36.1% | [4] 21.5% | [5] 13.3% | [6] 34.5%

C[N+](C)(C)C1CCC1
inactive: [1] -2.4% | [2] -4.75% | [3] -1.75% | [4] 8.35% | [5] -15.1% | [6] 5.7%

CCC1(O)C(=O)c2ccccc2N(c2ccccc2)C1=O (configuration not stated)
inactive: [1] 9.05% | [2] 3.7% | [3] 4% | [4] -5.85% | [5] 8.3% | [6] 18.2%

CN(Cc1cccc(Cl)c1)C(=O)NC(C)(C)C
inactive: [1] 2.85% | [2] -6.85% | [3] 15.8% | [4] 4.2% | [5] 14.6% | [6] 0.05%

Cc1c2c(cc3c1CCC1(C)C3CCC1C(C)/C=C/C(C)C(C)C)CC(O)CC2 (configuration not stated)
inactive: [1] 6.65% | [2] 11.8% | [3] 2.6% | [4] -0.2% | [5] -3% | [6] 20.5%

COc1cc(OC)cc(N(C)Cc2cnc3nc(N)nc(N)c3c2C)c1
inactive: [1] 0.75% | [2] 11.7% | [3] 15.6% | [4] 11.3% | [5] 12.3% | [6] -3.45%

O=C(O)CCC(CCC(=O)O)(C(=O)O)C(=O)O
inactive: [1] 5.8% | [2] -7.85% | [3] -6.1% | [4] -41% | [5] -0.85% | [6] 2.9%

Cc1cc(=O)n2c(c1)[nH]c1ccccc12
inactive: [1] 3.25% | [2] 0.3% | [3] -5.55% | [4] -0.95% | [5] 1.75% | [6] 1.65%

CC1CSC(C)(C)C(=O)N1 (configuration not stated)
inactive: [1] 16.2% | [2] 14.8% | [3] 2.35% | [4] -26.8% | [5] 13.8% | [6] 19.9%

Brc1ccc(Br)nc1
inactive: [1] -7.6% | [2] -4.65% | [3] -10.1% | [4] 8.05% | [5] -10.1% | [6] -12.9%

Clc1ccc(-c2nnc(-c3cccc4ccccc34)o2)cc1Cl
inactive: [1] 10.1% | [2] -32.3% | [3] -29.5% | [4] 54% | [5] -47.9% | [6] -15%

CC(=O)Oc1ccc2cc(NC(=O)c3ccccc3)c(=O)oc2c1
inactive: [1] 11.8% | [2] -2.85% | [3] -1.6% | [4] -62.4% | [5] -1.9% | [6] -3.35%

O=C(O)CCSc1ccc([N+](=O)[O-])cc1
inactive: [1] -7.3% | [2] -18.6% | [3] -4.75% | [4] -44.1% | [5] -11.5% | [6] 52.6%

CC1=C(C(=O)CC(=O)C(=O)Nc2cccc(C)c2C)Sc2ccccc2N1
inactive: [1] -24.6% | [2] -43.1% | [3] -12.8% | [4] -1.9% | [5] -13.8% | [6] -12.5%

COC(C(N)=O)c1ccccc1 (configuration not stated)
inactive: [1] -9.8% | [2] -11.3% | [3] -16.4% | [4] -8% | [5] 8.7% | [6] -3.45%

NC(=S)N/N=C\CC(O)(C(F)(F)F)C(F)(F)F
inactive: [1] -16.7% | [2] -19.2% | [3] -7.45% | [4] 0.5% | [5] 7.1% | [6] -2.3%

O=S(=O)(O)c1cc(N=Nc2cc(S(=O)(=O)O)c3cccnc3c2O)ccc1/C=C/c1ccc(N=Nc2cc(S(=O)(=O)O)c3cccnc3c2O)cc1S(=O)(=O)O.[Cu+2].[Na+]
inactive: [1] 18.5% | [2] 18.2% | [3] 34.6% | [4] 25% | [5] -11.2% | [6] 9.25%

C/C(=N/N(C=O)C[n+]1ccccc1)C(CN(CC(C)C)CC(C)C)C(=O)Nc1ccc(C)cc1C (configuration not stated)
inactive: [1] -10.4% | [2] 40% | [3] -14.5% | [4] 31.5% | [5] 19.9% | [6] 19.9%

O=C(NCCN1CCOCC1)c1ccc(C(=O)NCCN2CCOCC2)cc1
inactive: [1] 35% | [2] 22.9% | [3] 32.6% | [4] 17.5% | [5] 1.6% | [6] 33.9%

Cc1ccc(Nc2ncnc3c2cnn3-c2ccccc2)cc1
inactive: [1] 9.7% | [2] 12.2% | [3] 43.5% | [4] -24.1% | [5] -2.35% | [6] 8.05%

O=C(OCC1C2CCC(C2)C1c1ccccc1)c1ccc([N+](=O)[O-])cc1 (configuration not stated)
inactive: [1] 1.4% | [2] 8.5% | [3] -2% | [4] -22.7% | [5] -2.75% | [6] 10.5%

C=CCc1cccc(C)c1O
inactive: [1] 18.9% | [2] -16.1% | [3] 20.4% | [4] 13.6% | [5] -2.6% | [6] 20.3%

O=C(NSNc1ccccc1)c1ccccc1
inactive: [1] 0.8% | [2] -3% | [3] -7.6% | [4] -69.7% | [5] -0.6% | [6] -4.05%

CC(O)(C(=O)O)c1ccccc1O (configuration not stated)
inactive: [1] -1.1% | [2] 1.7% | [3] 2.05% | [4] 3.3% | [5] 6.1% | [6] 6.75%

CCCC(C)(C)COC(=O)Cc1ccccc1
inactive: [1] 40.3% | [2] 42% | [3] 55.9% | [4] 23.8% | [5] 23.6% | [6] 46.2%

O=c1n(-c2ccc(Cl)c(Cl)c2)c(=O)n(-c2ccc(Cl)c(Cl)c2)c(=O)n1-c1ccc(Cl)c(Cl)c1
inactive: [1] 3.5% | [2] 5.25% | [3] 9.35% | [4] -44.1% | [5] -3.85% | [6] 4.3%

Clc1ccc(NC2=NCCN=C(Nc3ccc(Cl)c(Cl)c3)SS2)cc1Cl
inactive: [1] -26.9% | [2] -21.4% | [3] -14.7% | [4] -14.1% | [5] -28.1% | [6] -33.6%

CC(C)(C)c1ccc(O)c(Sc2cc(C(C)(C)C)ccc2O)c1
inactive: [1] 5.8% | [2] -24.9% | [3] 7.95% | [4] -33.4% | [5] 12.6% | [6] -15.2%

O=C(O)CCC1CC1C(=O)c1ccccc1 (configuration not stated)
inactive: [1] 15.2% | [2] 5.55% | [3] -3.85% | [4] -37% | [5] -28.6% | [6] 17.9%

COc1ccccc1/C=C/C(=O)c1sc(-c2cccnc2)nc1C
inactive: [1] 38.5% | [2] 17.5% | [3] 5.3% | [4] 17.9% | [5] 23.9% | [6] 33.5%
